Measured values published in publication PMC7862700, “An all-to-all approach to the identification of sequence-specific readers for epigenetic DNA modifications on cytosine”.

Key:
Assay in all cases: DAPPL (digital affinity profiling via proximity ligation, sequencing); 10 mM Tris-HCl pH 7.5, 50 mM NaCl, 1 mM DTT, 4% glycerol, room temperature, 30 min; GST-TFs on glutathione beads, 16-mer random dsDNA library, 0.1% formaldehyde crosslink after washing; high values mean tight binding
FLI1 = target: T1, FLI1 (Homo sapiens, UniProt Q01543 1-452); conditions: protein: recombinant; tags: N-terminal GST; dsDNA, one strand shown
T1 sequence: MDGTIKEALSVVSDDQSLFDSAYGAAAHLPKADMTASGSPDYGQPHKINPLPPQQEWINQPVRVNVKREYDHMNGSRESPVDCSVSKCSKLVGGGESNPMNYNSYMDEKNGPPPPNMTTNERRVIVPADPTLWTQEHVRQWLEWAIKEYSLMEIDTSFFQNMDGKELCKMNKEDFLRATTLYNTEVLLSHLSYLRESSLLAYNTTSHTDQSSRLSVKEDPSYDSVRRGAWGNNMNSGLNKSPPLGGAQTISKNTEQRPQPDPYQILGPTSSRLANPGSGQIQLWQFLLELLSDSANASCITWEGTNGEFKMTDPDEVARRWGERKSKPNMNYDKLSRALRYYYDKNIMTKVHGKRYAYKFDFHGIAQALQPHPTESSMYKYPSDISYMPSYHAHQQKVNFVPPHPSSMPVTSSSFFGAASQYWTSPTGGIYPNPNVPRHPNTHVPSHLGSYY
Outline: (§1)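 After expression in yeast as GST fusions, human transcription factors were bound to glutathione beads, DNA-barcoded and mixed with a tag-only sample. The pools were incubated with 200 nmole of a 16-mer random double-stranded DNA library in Tris/NaCl/DTT/glycerol buffer (30 min, room temperature), washed and crosslinked with 0.1% formaldehyde. Proximity ligation with BsaI/T4 ligase ran for 1 h at 37 °C, before PCR amplification and sequencing on an Illumina NextSeq500. Binding signal is a hexamer's read frequency for a factor divided by its frequency for the tag-only sample.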

ELK1 = target: T2, ELK1 (Homo sapiens, UniProt P19419 1-428); conditions: protein: recombinant; tags: N-terminal GST; dsDNA, one strand shown
T2 sequence: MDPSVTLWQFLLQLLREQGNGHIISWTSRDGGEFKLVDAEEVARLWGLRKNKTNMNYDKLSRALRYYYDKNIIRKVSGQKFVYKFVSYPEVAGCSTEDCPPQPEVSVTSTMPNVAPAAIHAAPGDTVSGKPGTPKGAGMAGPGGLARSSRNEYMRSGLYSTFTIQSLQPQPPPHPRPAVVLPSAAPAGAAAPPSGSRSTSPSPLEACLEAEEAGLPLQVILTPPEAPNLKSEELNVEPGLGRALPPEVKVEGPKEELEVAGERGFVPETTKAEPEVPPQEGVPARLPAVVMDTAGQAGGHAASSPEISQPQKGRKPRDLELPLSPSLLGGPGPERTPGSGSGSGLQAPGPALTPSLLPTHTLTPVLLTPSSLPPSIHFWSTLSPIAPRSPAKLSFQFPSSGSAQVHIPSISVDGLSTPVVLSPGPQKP
Outline: as §1

GABPA = target: T3, GABPA (Homo sapiens, UniProt Q06546 1-454); conditions: protein: recombinant; tags: N-terminal GST; dsDNA, one strand shown
T3 sequence: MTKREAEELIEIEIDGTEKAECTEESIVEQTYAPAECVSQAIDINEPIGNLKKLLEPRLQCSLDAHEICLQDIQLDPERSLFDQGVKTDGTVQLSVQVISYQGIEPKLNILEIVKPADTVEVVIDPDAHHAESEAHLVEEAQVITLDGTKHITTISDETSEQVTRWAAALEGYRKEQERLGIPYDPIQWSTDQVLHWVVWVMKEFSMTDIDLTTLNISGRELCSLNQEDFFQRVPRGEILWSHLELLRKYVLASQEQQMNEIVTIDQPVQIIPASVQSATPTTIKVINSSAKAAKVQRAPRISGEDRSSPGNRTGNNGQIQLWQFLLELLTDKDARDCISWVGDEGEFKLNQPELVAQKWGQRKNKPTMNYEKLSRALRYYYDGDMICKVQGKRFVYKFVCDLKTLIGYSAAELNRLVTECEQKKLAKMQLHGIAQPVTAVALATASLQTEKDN
Outline: as §1

ERG = target: T4, ERG (Homo sapiens, UniProt P11308 1-479); conditions: protein: recombinant; tags: N-terminal GST; dsDNA, one strand shown
T4 sequence: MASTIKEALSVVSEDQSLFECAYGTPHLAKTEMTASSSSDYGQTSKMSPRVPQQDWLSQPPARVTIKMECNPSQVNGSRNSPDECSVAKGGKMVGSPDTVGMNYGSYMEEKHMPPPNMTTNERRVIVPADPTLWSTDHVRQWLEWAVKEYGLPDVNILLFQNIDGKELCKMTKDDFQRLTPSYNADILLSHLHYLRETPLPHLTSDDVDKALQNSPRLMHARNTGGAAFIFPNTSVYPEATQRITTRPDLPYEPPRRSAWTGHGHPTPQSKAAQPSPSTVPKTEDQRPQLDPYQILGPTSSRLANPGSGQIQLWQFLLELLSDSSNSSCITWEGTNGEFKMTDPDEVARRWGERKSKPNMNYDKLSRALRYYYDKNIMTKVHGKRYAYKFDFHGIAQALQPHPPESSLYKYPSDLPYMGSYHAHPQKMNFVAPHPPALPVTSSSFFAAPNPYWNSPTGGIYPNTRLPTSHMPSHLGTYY
Outline: as §1

ELF1 = ELF1 (Homo sapiens, UniProt P32519 1-619); conditions: protein: recombinant; tags: N-terminal GST; dsDNA, one strand shown
ELF1, sequence (P32519 whole entry): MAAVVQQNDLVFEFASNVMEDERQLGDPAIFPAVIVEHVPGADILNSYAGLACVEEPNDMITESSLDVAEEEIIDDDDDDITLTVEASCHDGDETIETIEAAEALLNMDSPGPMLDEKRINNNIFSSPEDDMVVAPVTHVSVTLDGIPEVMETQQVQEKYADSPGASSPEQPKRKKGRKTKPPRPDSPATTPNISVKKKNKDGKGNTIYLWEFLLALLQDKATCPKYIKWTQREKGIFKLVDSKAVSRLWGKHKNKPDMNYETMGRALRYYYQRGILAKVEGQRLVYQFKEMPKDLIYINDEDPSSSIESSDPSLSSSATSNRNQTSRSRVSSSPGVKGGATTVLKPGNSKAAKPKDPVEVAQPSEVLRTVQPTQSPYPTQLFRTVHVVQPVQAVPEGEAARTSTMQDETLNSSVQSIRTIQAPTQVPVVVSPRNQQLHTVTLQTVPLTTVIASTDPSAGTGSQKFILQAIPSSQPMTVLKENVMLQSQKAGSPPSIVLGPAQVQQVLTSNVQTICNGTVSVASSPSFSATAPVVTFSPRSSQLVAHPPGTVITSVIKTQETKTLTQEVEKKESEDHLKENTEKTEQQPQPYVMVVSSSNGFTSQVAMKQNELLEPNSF
Outline: as §1

EHF = target: T5, EHF (Homo sapiens, UniProt Q9NZC4 1-300); conditions: protein: recombinant; tags: N-terminal GST; dsDNA, one strand shown
T5 sequence: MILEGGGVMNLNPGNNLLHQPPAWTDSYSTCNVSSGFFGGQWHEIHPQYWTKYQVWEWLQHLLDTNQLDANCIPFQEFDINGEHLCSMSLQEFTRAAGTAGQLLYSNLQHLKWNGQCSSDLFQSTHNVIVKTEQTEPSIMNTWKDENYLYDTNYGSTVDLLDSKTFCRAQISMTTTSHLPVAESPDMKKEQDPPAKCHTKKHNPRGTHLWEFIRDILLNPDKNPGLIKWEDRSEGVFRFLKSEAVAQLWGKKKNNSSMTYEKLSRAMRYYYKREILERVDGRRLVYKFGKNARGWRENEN
Outline: as §1

SPI1 = SPI1 (Homo sapiens, UniProt P17947 1-270); conditions: protein: recombinant; tags: N-terminal GST; dsDNA, one strand shown
Outline: as §1

SPIB = SPIB (Homo sapiens, UniProt Q01892 1-262); conditions: protein: recombinant; tags: N-terminal GST; dsDNA, one strand shown
SPIB, sequence (Q01892 whole entry): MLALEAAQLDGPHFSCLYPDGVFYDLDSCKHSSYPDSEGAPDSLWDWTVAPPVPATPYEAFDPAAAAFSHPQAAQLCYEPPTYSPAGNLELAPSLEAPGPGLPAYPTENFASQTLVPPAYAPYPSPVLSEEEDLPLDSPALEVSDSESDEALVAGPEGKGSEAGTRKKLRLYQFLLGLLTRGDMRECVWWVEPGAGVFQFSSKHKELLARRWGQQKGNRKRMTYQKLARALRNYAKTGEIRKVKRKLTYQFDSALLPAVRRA
Outline: as §1

ELK3 = target: T6, ELK3 (Homo sapiens, UniProt P41970 1-407); conditions: protein: recombinant; tags: N-terminal GST; dsDNA, one strand shown
T6 sequence: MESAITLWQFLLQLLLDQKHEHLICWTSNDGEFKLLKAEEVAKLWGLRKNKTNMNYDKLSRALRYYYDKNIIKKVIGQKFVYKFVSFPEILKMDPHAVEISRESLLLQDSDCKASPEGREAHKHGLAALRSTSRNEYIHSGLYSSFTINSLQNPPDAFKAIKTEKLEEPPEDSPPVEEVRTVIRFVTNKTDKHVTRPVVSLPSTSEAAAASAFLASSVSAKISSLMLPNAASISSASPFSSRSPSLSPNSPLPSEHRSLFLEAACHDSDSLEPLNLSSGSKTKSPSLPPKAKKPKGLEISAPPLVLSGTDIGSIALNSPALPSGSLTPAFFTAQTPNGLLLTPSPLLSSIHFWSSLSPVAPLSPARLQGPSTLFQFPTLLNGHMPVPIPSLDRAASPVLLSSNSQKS
Outline: as §1

FEV = target: T7, FEV (Homo sapiens, UniProt Q99581 1-238); conditions: protein: recombinant; tags: N-terminal GST; dsDNA, one strand shown
T7 sequence: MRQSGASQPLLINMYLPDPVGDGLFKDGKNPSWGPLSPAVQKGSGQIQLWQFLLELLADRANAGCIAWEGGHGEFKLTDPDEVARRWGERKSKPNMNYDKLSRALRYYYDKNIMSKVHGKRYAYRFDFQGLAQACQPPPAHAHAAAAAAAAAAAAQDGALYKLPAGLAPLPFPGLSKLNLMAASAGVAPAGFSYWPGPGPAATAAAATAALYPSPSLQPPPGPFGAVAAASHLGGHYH
Outline: as §1

ETV5 = ETV5 (Homo sapiens, UniProt P41161 1-510); conditions: protein: recombinant; tags: N-terminal GST; dsDNA, one strand shown
ETV5, sequence (P41161 whole entry): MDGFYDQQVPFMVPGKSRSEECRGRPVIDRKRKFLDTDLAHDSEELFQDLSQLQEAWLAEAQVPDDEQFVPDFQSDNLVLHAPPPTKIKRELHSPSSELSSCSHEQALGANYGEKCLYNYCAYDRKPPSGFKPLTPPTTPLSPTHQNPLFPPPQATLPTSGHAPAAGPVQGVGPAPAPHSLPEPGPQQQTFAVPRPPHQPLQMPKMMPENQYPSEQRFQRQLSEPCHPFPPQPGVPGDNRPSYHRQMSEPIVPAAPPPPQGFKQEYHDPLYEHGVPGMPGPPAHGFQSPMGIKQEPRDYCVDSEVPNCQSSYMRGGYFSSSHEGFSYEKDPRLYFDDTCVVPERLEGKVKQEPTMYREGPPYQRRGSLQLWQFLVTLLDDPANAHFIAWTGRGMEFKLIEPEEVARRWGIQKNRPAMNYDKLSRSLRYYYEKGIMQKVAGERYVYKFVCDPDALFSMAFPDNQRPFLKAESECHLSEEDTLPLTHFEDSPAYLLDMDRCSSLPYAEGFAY
Outline: as §1

HSF1 = HSF1 (Homo sapiens, UniProt Q00613 1-529); conditions: protein: recombinant; tags: N-terminal GST; chain copies: 3; dsDNA, one strand shown
HSF1, sequence (Q00613 whole entry): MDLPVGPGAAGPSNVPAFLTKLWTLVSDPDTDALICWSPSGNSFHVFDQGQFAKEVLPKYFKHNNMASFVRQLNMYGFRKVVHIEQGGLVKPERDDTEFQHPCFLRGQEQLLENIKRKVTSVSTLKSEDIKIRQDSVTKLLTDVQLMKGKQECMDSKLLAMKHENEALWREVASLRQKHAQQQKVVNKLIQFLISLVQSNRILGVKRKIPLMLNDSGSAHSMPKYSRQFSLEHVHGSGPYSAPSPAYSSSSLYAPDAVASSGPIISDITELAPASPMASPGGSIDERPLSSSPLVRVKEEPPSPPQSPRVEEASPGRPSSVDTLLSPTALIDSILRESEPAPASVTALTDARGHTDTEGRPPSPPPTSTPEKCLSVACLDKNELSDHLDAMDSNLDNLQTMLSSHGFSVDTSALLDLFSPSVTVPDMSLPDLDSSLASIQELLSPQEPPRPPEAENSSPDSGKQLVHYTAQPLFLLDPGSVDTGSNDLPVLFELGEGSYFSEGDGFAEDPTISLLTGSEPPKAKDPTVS
Outline: as §1

SPIC = target: T8, SPIC (Homo sapiens, UniProt Q8N5J4 1-248); conditions: protein: recombinant; tags: N-terminal GST; dsDNA, one strand shown
T8 sequence: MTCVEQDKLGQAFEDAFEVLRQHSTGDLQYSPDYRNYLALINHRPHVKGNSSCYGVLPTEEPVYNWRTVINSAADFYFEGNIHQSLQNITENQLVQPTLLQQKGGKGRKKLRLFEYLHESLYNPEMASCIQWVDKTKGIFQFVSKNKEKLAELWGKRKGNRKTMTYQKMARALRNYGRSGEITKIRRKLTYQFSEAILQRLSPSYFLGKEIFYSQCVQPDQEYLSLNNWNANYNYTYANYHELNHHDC
Outline: as §1

ELF4 = ELF4 (Homo sapiens, UniProt Q99607 1-663); conditions: protein: recombinant; tags: N-terminal GST; dsDNA, one strand shown
ELF4, sequence (Q99607 whole entry): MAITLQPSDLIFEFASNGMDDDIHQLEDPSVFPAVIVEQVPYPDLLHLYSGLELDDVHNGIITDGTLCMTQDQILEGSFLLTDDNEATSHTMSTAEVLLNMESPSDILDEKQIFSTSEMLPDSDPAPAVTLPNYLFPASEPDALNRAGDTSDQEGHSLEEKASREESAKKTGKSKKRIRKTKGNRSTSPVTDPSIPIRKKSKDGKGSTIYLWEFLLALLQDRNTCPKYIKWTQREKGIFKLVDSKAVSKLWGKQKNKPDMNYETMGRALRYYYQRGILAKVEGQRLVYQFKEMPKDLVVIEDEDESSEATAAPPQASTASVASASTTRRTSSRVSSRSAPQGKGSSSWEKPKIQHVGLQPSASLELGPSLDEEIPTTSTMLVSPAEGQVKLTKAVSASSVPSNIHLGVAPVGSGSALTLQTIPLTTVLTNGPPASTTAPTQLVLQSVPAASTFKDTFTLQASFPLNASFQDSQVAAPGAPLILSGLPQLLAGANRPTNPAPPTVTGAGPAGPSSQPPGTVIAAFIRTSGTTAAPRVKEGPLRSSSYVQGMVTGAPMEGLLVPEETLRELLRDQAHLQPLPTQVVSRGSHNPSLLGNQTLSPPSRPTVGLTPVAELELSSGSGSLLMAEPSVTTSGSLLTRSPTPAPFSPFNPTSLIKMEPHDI
Outline: as §1

ELK4 = target: T9, ELK4 (Homo sapiens, UniProt P28324-2 1-405); conditions: protein: recombinant; tags: N-terminal GST; dsDNA, one strand shown
T9 sequence: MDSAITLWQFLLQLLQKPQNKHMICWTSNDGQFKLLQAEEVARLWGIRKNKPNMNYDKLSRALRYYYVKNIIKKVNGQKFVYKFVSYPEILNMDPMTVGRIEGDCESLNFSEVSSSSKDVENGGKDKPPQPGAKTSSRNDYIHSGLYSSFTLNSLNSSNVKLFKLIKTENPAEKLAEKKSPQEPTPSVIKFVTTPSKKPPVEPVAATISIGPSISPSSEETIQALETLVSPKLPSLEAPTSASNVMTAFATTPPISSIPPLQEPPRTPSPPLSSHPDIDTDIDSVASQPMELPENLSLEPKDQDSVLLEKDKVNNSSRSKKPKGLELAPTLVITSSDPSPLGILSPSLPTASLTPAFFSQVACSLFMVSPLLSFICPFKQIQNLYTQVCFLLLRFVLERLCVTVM
Outline: as §1

ETV2 = target: T10, ETV2 (Homo sapiens, UniProt O00321 1-342); conditions: protein: recombinant; tags: N-terminal GST; dsDNA, one strand shown
T10 sequence: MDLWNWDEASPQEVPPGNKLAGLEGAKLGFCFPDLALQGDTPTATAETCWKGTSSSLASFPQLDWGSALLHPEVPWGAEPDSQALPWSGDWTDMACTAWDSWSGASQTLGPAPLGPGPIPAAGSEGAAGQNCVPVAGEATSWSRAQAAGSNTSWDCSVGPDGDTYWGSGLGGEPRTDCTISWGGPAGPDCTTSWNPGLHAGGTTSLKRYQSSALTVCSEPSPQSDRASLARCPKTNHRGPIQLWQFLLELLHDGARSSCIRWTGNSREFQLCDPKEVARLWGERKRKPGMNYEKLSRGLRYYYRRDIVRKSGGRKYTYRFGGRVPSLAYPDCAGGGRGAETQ
Outline: as §1

ELF3 = target: T11, ELF3 (Homo sapiens, UniProt P78545 1-371); conditions: protein: recombinant; tags: N-terminal GST; dsDNA, one strand shown
T11 sequence: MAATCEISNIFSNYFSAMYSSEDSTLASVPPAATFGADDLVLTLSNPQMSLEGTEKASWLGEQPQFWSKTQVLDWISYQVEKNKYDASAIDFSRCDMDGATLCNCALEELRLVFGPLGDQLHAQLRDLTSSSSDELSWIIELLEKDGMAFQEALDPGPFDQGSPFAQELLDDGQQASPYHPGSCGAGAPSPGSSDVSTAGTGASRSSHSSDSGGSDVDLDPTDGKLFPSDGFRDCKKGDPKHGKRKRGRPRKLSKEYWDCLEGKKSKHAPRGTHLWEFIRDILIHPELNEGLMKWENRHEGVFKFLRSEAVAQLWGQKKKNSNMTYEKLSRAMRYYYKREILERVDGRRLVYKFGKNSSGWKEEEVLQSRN
Outline: as §1

ETV1 = ETV1 (Homo sapiens, UniProt P50549 1-477); conditions: protein: recombinant; tags: N-terminal GST; dsDNA, one strand shown
ETV1, sequence (P50549 whole entry): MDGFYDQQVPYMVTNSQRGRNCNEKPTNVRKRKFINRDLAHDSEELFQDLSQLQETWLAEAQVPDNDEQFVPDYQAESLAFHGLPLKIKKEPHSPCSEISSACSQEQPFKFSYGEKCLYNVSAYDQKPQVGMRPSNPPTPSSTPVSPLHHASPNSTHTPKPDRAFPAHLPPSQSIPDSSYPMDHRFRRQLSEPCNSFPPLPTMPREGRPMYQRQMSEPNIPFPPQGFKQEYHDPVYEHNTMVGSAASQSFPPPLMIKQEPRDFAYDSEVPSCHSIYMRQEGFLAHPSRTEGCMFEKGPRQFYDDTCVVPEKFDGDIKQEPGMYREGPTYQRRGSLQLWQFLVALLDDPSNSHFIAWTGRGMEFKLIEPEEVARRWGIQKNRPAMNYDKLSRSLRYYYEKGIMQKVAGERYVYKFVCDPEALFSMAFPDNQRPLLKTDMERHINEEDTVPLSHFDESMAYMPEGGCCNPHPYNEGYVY
Outline: as §1

ATGTGG
binding signal (FLI1): 1.08 fold enrichment (6-mer frequency, TF over GST control)
binding signal (ELK1): 1.05 fold enrichment (6-mer frequency, TF over GST control)
binding signal (GABPA): 1.11 fold enrichment (6-mer frequency, TF over GST control)
binding signal (ERG): 1.21 fold enrichment (6-mer frequency, TF over GST control)
binding signal (ELF1): 1.18 fold enrichment (6-mer frequency, TF over GST control)
binding signal (EHF): 1.23 fold enrichment (6-mer frequency, TF over GST control)
binding signal (SPI1): 1.02 fold enrichment (6-mer frequency, TF over GST control)
binding signal (SPIB): 1.31 fold enrichment (6-mer frequency, TF over GST control)
binding signal (ELK3): 1.1 fold enrichment (6-mer frequency, TF over GST control)
binding signal (FEV): 1.2 fold enrichment (6-mer frequency, TF over GST control)
binding signal (ETV5): 1.09 fold enrichment (6-mer frequency, TF over GST control)
binding signal (HSF1): 1.04 fold enrichment (6-mer frequency, TF over GST control)
binding signal (SPIC): 1.18 fold enrichment (6-mer frequency, TF over GST control)
binding signal (ELF4): 1.15 fold enrichment (6-mer frequency, TF over GST control)
binding signal (ELK4): 1.27 fold enrichment (6-mer frequency, TF over GST control)
binding signal (ETV2): 1.28 fold enrichment (6-mer frequency, TF over GST control)
binding signal (ELF3): 1.26 fold enrichment (6-mer frequency, TF over GST control)
binding signal (ETV1): 1.12 fold enrichment (6-mer frequency, TF over GST control)
